The structures appear in SMILES notation. Counter-ions that a name gives are not always drawn.

This experiment deals with replication-induced senescent mouse newborn dermal fibroblasts (NBF). Briefly: relative cell viability of senescent cells (fraction); higher = less killing of senescent cells. The note with it: 1 µM; 3 days. As to the method:
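Replication-induced senescent newborn mouse skin fibroblasts (NBFs) in 24-well plates were treated with a Selleck FDA-approved drug library at 1 µM for 3 days.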
`Clc1ccc2nsnc2c1NC1=NCCN1` [Tizanidine HCl] gave a relative cell viability of 0.994.

Molecule `CC(C)c1cc(-c2n[nH]c(=O)n2-c2ccc3c(ccn3C)c2)c(O)cc1O` [Ganetespib (STA-9090)] registered a relative cell viability of 0.0837.

In the case of `CCCCC(=O)N(Cc1ccc(-c2ccccc2-c2nnn[nH]2)cc1)[C@H](C(=O)O)C(C)C` [Valsartan], the relative cell viability worked out at 0.897.

Regarding `CCc1c2c(nc3ccc(OC(=O)N4CCC(N5CCCCC5)CC4)cc13)-c1cc3c(c(=O)n1C2)COC(=O)[C@]3(O)CC` [Irinotecan], the relative cell viability is 0.893.

The molecule `COc1cc(Nc2nc3ccccc3nc2NS(=O)(=O)c2ccc(NC(=O)c3ccc(C)c(OC)c3)cc2)cc(OC)c1` had a relative cell viability of 0.969.

With `Clc1ccc(C(Cn2ccnc2)OCc2c(Cl)cccc2Cl)c(Cl)c1` (stereo unspecified) [Isoconazole nitrate], the relative cell viability worked out at 0.937.

Values taken from the supplement of paper PMC7184167.
